In PubChem BioAssay AID1159580 (chemical genetic matrix, 2015):
In all, about 5,500 compounds went through this assay and about 2,000 (36%) were called active. Another 18% or so got no clear call; they are omitted. Rule as the data show it: active = normalized growth mostly below about 0.91 (no sharp cut-off); inconclusive = no clear call, values can overlap the other calls; inactive = mostly above about 0.92. This is one part of the list.

Test: chemical genetic growth profiling, strain panel (AID 1159580);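 also: tested at 20 µM; growth read once vehicle control cultures reached saturation at 30 °C; 1 = growth at the plate median or of vehicle wells; lower values mean less growth of the strain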
Conditions: growth OD

Measured: normalized growth

CN(C)C(=S)SSC(=S)N(C)C
active: S. cerevisiae deletion strains, locus YJR075W, strain HOC1, stronger effect = lower value 0.0622 | S. cerevisiae deletion strains, locus YKL009W, strain mrt4, stronger effect = lower value 0.657 | S. cerevisiae deletion strains, locus YKL068W, stronger effect = lower value 0.055 | S. cerevisiae deletion strains, locus YKL085W, strain MDH1 (second series), stronger effect = lower value 0.0509 | S. cerevisiae deletion strains, locus YKL085W, strain MDH1, stronger effect = lower value 0.0509 | S. cerevisiae deletion strains, locus YKL160W, strain elf1, stronger effect = lower value 0.0619 | S. cerevisiae deletion strains, locus YKL190W, strain CNB1, stronger effect = lower value 0.0467 | S. cerevisiae deletion strains, locus YKR001C, strain vps1, stronger effect = lower value 0.061 | S. cerevisiae deletion strains, locus YKR026C, strain gcn3, stronger effect = lower value 0.0601 | S. cerevisiae deletion strains, locus YKR091W, strain srl3, stronger effect = lower value 0.058 | S. cerevisiae deletion strains, locus YLL001W, strain dnm1, stronger effect = lower value 0.0595 | S. cerevisiae deletion strains, locus YLL026W, stronger effect = lower value 0.0612 | S. cerevisiae deletion strains, locus YLL041C, strain sdh2, stronger effect = lower value 0.0559 | S. cerevisiae deletion strains, locus YLR027C, strain aat2, stronger effect = lower value 0.0546 | S. cerevisiae deletion strains, locus YLR039C, strain RIC1, stronger effect = lower value 0.0839 | S. cerevisiae deletion strains, locus YLR058C, strain SHM2, stronger effect = lower value 0.048 | S. cerevisiae deletion strains, locus YLR102C, strain apc9, stronger effect = lower value 0.0608 | S. cerevisiae deletion strains, locus YLR113W, strain HOG1, stronger effect = lower value 0.126 | S. cerevisiae deletion strains, locus YLR221C, strain rsa3, stronger effect = lower value 0.0608 | S. cerevisiae deletion strains, locus YLR258W, strain gsy2, stronger effect = lower value 0.0595 | S. cerevisiae deletion strains, locus YLR262C, strain YPT6 (second series), stronger effect = lower value 0.0761 | S. cerevisiae deletion strains, locus YLR262C, strain YPT6, stronger effect = lower value 0.0956 | S. cerevisiae deletion strains, locus YLR268W, strain sec22, stronger effect = lower value 0.0648 | S. cerevisiae deletion strains, locus YLR320W, strain mms22, stronger effect = lower value 0.0851 | S. cerevisiae deletion strains, locus YLR330W, strain CHS5, stronger effect = lower value 0.0523 | S. cerevisiae deletion strains, locus YLR342W, strain FKS1 (second series), stronger effect = lower value 0.0636 | S. cerevisiae deletion strains, locus YLR342W, strain FKS1, stronger effect = lower value 0.0632 | S. cerevisiae deletion strains, locus YLR357W, strain rsc2, stronger effect = lower value 0.117 | S. cerevisiae deletion strains, locus YLR370C, strain arc18, stronger effect = lower value 0.0609 | S. cerevisiae deletion strains, locus YLR371W, strain rom2, stronger effect = lower value 0.0607 | S. cerevisiae deletion strains, locus YLR384C, strain iki3, stronger effect = lower value 0.0593 | S. cerevisiae deletion strains, locus YLR418C, strain cdc73, stronger effect = lower value 0.0915 | S. cerevisiae deletion strains, locus YML016C, strain PPZ1, stronger effect = lower value 0.0487 | S. cerevisiae deletion strains, locus YML032C, strain rad52, stronger effect = lower value 0.0671 | S. cerevisiae deletion strains, locus YML120C, strain ndi1, stronger effect = lower value 0.0572 | S. cerevisiae deletion strains, locus YML124C, strain tub3, stronger effect = lower value 0.0583 | S. cerevisiae deletion strains, locus YMR058W, strain fet3, stronger effect = lower value 0.0575 | S. cerevisiae deletion strains, locus YMR078C, strain ctf18, stronger effect = lower value 0.0701 | S. cerevisiae deletion strains, locus YMR125W, strain sto1, stronger effect = lower value 0.0716 | S. cerevisiae deletion strains, locus YMR129W, stronger effect = lower value 0.0557 | S. cerevisiae deletion strains, locus YMR205C, strain PFK2, stronger effect = lower value 0.0852 | S. cerevisiae deletion strains, locus YMR223W, strain ubp8, stronger effect = lower value 0.062 | S. cerevisiae deletion strains, locus YMR231W, strain pep5, stronger effect = lower value 0.0656 | S. cerevisiae deletion strains, locus YMR263W, strain SAP30, stronger effect = lower value 0.0571 | S. cerevisiae deletion strains, locus YMR307W, strain GAS1, stronger effect = lower value 0.108 | S. cerevisiae deletion strains, locus YNL067W, strain RPL9B, stronger effect = lower value 0.0475 | S. cerevisiae deletion strains, locus YNL071W, strain lat1, stronger effect = lower value 0.0591 | S. cerevisiae deletion strains, locus YNL128W, strain TEP1, stronger effect = lower value 0.0618 | S. cerevisiae deletion strains, locus YNL153C, strain GIM3, stronger effect = lower value 0.0449 | S. cerevisiae deletion strains, locus YNL183C, strain NPR1, stronger effect = lower value -0.000652 | S. cerevisiae deletion strains, locus YNL209W, strain ssb2, stronger effect = lower value 0.0584 | S. cerevisiae deletion strains, locus YNL233W, strain BNI4, stronger effect = lower value 0.0527 | S. cerevisiae deletion strains, locus YNL248C, strain rpa49, stronger effect = lower value 0.0732 | S. cerevisiae deletion strains, locus YNL250W, strain rad50, stronger effect = lower value 0.0632 | S. cerevisiae deletion strains, locus YNL271C, strain bni1, stronger effect = lower value 0.0624 | S. cerevisiae deletion strains, locus YNL298W, strain CLA4, stronger effect = lower value 0.0589 | S. cerevisiae deletion strains, locus YNL307C, strain MCK1, stronger effect = lower value 0.0687 | S. cerevisiae deletion strains, locus YNL322C, strain KRE1 (second series), stronger effect = lower value 0.0642 | S. cerevisiae deletion strains, locus YNL322C, strain KRE1, stronger effect = lower value 0.0479 | S. cerevisiae deletion strains, locus YNR049C, strain mso1, stronger effect = lower value 0.0549 | S. cerevisiae deletion strains, locus YNR052C, strain pop2, stronger effect = lower value 0.0601 | S. cerevisiae deletion strains, locus YOL006C, strain TOP1, stronger effect = lower value 0.0896 | S. cerevisiae deletion strains, locus YOL012C, strain htz1 0.179 | S. cerevisiae deletion strains, locus YOL147C, strain pex11, stronger effect = lower value 0.0594 | S. cerevisiae deletion strains, locus YOR001W, strain rrp6, stronger effect = lower value 0.0656 | S. cerevisiae deletion strains, locus YOR061W, strain CKA2, stronger effect = lower value 0.0451 | S. cerevisiae deletion strains, locus YOR069W, strain VPS5, stronger effect = lower value 0.0465 | S. cerevisiae deletion strains, locus YOR070C, strain gyp1, stronger effect = lower value 0.0589 | S. cerevisiae deletion strains, locus YOR080W, strain dia2, stronger effect = lower value 0.067 | S. cerevisiae deletion strains, locus YOR083W, strain WHI5, stronger effect = lower value 0.0647 | S. cerevisiae deletion strains, locus YOR106W, strain vam3, stronger effect = lower value 0.061 | S. cerevisiae deletion strains, locus YOR136W, strain idh2, stronger effect = lower value 0.0736 | S. cerevisiae deletion strains, locus YOR144C, strain elg1, stronger effect = lower value 0.0615 | S. cerevisiae deletion strains, locus YOR184W, strain ser1, stronger effect = lower value 0.0681 | S. cerevisiae deletion strains, locus YOR231W, strain MKK1, stronger effect = lower value 0.103 | S. cerevisiae deletion strains, locus YOR265W, strain rbl2, stronger effect = lower value 0.0567 | S. cerevisiae deletion strains, locus YOR270C, strain vph1, stronger effect = lower value 0.0916 | S. cerevisiae deletion strains, locus YOR290C, strain snf2, stronger effect = lower value 0.0706 | S. cerevisiae deletion strains, locus YOR316C, strain cot1, stronger effect = lower value 0.0552 | S. cerevisiae deletion strains, locus YPL051W, strain arl3, stronger effect = lower value 0.0635 | S. cerevisiae deletion strains, locus YPL055C, strain LGE1, stronger effect = lower value 0.0716 | S. cerevisiae deletion strains, locus YPL078C, strain atp4, stronger effect = lower value 0.0627 | S. cerevisiae deletion strains, locus YPL106C, strain sse1, stronger effect = lower value 0.1 | S. cerevisiae deletion strains, locus YPL240C, strain hsp82, stronger effect = lower value 0.0673 | S. cerevisiae deletion strains, locus YPL241C, strain CIN2, stronger effect = lower value 0.0518 | S. cerevisiae deletion strains, locus YPL256C, strain CLN2, stronger effect = lower value 0.125 | S. cerevisiae deletion strains, locus YPR119W, strain clb2, stronger effect = lower value 0.0622 | S. cerevisiae deletion strains, locus YPR141C, strain kar3, stronger effect = lower value 0.0653 | S. cerevisiae deletion strains, locus YPR163C, strain tif3, stronger effect = lower value 0.0696 | S. cerevisiae deletion strains, locus YPR167C, strain met16, stronger effect = lower value 0.0614 | S. cerevisiae deletion strains, strain wtn01, stronger effect = lower value 0.0602 | S. cerevisiae strains, strain wild type, stronger effect = lower value 0.0482
